According to publication PMC4336329 (PLoS ONE, 2015):
The campaign covered roughly 310,000 compounds. About 14,000 (4.5%) showed an effect of 50% or more. The effect is printed as a negative number. This excerpt belongs to a sample that is enriched for strong results.

target: human ether-à-go-go-related gene (hERG) potassium channel (human, UniProt Q12809); assay: primary screen, population patch clamp on CHO cells stably expressing hERG; higher = less effect of the substance
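Note: peak tail current of the secondary pulse compared with the same well before compound.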

human ether-à-go-go-related gene (hERG) potassium channel, sequence (Q12809 whole entry, looked up): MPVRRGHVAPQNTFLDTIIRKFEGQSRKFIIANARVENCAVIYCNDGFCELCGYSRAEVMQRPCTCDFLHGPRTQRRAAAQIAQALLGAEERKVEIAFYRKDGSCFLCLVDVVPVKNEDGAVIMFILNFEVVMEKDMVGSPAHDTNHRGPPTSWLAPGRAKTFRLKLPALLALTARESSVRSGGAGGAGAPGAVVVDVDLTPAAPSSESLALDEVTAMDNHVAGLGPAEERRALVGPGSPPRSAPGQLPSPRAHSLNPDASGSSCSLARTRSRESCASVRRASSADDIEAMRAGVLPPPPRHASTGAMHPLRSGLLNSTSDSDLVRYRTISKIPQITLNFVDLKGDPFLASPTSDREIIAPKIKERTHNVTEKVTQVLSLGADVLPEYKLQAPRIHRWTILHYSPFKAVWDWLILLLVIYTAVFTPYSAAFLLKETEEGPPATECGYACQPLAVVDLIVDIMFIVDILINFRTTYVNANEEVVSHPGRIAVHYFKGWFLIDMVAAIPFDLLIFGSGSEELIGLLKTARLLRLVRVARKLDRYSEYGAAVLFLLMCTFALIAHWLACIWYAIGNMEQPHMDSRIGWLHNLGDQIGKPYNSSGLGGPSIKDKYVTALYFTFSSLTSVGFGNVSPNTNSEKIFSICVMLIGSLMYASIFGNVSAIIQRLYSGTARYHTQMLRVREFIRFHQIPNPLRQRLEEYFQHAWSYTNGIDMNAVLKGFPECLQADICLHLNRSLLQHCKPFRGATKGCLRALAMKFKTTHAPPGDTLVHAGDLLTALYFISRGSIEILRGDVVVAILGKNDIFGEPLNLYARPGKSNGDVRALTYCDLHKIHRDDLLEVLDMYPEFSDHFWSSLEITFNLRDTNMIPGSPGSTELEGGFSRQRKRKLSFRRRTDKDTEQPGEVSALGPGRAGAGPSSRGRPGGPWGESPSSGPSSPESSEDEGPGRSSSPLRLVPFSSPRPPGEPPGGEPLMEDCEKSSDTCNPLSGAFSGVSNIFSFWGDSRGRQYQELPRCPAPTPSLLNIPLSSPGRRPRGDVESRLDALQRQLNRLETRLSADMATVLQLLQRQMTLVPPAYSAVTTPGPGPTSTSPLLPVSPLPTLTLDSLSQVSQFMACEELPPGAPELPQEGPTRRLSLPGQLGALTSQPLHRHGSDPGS

Compound	hERG current change (%, negative = inhibition) at 10uM
Cn1c(CNc2ccccc2)nc2ccccc21	4.27%
O=C(OCc1ccccc1)/C(=C/c1cccc([N+](=O)[O-])c1)NC(=O)c1ccco1	-63.3%
Cc1ccc(N2CCN(C3=NC(=O)C(Cc4ccccc4)S3)CC2)cc1 (stereo not drawn)	-40.1%
Cc1ccc(NC(=O)CN(C)C(=O)c2ccc3[nH]c4c(c3c2)CC(C)CC4)cc1 (stereo not drawn)	8.58%
O=C(c1cc(-c2ccccc2)nn1CC1CC(c2cccnc2)=NO1)N1CCOCC1 (stereo not drawn)	-4.25%
CSCCC(=O)N1CCC(n2nccc2NC(=O)CCCc2ccccc2)CC1	-5.8%
O=C(NC1CCCC1)C(c1ccncc1)N(C(=O)c1csnn1)c1ccccc1 (stereo not drawn)	15.1%
CCCCCCCC(=O)Nc1cc(C(=O)NCc2ccc(C)cc2)ccc1N1CCC2(CC1)CC(c1cccc(Br)c1)=NO2	2.8%
COC(=O)c1sc2nc3c(c(-c4cccs4)c2c1N)CCCC3	9.57%
CC(=O)c1ccc(N2CCN(C(=O)Cc3cccs3)CC2)cc1	-33.3%
O=C(Nc1ccccc1)C1CC(=O)N(Cc2ccccc2)C1 (stereo not drawn)	2.14%
NC(=O)c1ccc(Oc2cccc3cccnc23)c([N+](=O)[O-])c1	-13.4%
CNc1nnc(-c2ccncc2)s1	-0.587%
CC(=O)N/C(=N/c1nc(C)cc(C)n1)Nc1ccc(C)cc1C	-10.6%
CCC(=O)Nc1ccc(N2CCN(CC)CC2)c(Cl)c1	-3.56%
Cc1ccc(C2=NN(S(C)(=O)=O)C(c3cccs3)C2)cc1 (stereo not drawn)	-4.62%
CC(Nc1nc(-c2ccccc2O)nc2ccccc12)c1ccccc1 (stereo not drawn)	5.73%
O=c1oc(-c2ccc(Br)cc2)nc2ccccc12	17.8%
Cc1cccc(NC(=O)c2cc3c(=O)n4ccccc4nc3n(CC(C)C)c2=N)c1	-78%
O=C(CSc1nc2ccccc2c(=O)n1-c1ccccc1F)NC1CCS(=O)(=O)C1 (stereo not drawn)	-57%
O=C(COc1ccccc1F)NNC(=O)c1ccc(N2CCCCC2)c([N+](=O)[O-])c1	-36%
Cc1ccc(S(=O)(=O)CCC(=O)N2CCN(c3ccc([N+](=O)[O-])cc3)CC2)cc1	-70.8%
COc1cc(Nc2c3ccccc3nc3ccccc23)cc(OC)c1OC	-63.9%

Compound	hERG current change (%, negative = inhibition) at 10uM
c1ccc2sc(-c3ccc4c(c3)OCO4)nc2c1	-3.16%
COc1cc(/C=C2\CCC(C3CCCC3)C2=O)cc(OC)c1OC (stereo not drawn)	9.98%
CCN1CCN(C(CNS(=O)(=O)c2ccc(F)cc2)c2cccnc2)CC1 (stereo not drawn)	-20.5%
O=C(c1ccc(Br)o1)N1CCN(c2ncccn2)CC1	0.956%
N#C/C(=C/c1ccc(N2CCOCC2)c([N+](=O)[O-])c1)C(N)=O	-39.8%
CCOC(=O)N1CCN(Cc2ccc(OCC(O)CN3CCCCC3)cc2)CC1 (stereo not drawn)	15.7%
COCCNC(=O)c1ccc2c(=O)n(Cc3ccco3)c(SCC(=O)NC3CCCCC3)nc2c1	-47.1%
Cc1cc(C(=O)N2CCc3ccccc3C2)n[nH]1	5.11%
Cc1ccccc1NC(=O)COC(=O)c1cc(=O)c2ccccc2o1	-67.4%
O=C(c1ccco1)N(Cc1ccc(Cl)cc1)Cc1ccco1	-41.2%
O=C(O)COn1c(-c2ccccc2)nc2ccc([N+](=O)[O-])cc21	11.3%
COc1ccc(NC(=O)CC(c2ccc(F)cc2)c2ccc(OC(C)C)cc2)cc1 (stereo not drawn)	3.91%
CCCCCC(=O)NNC(=O)c1c(O)c2ccccc2n(CC)c1=O	-13.5%
O=C(c1ccccc1[N+](=O)[O-])N1CCN(Cc2ccc3c(c2)OCO3)CC1	-13.4%
c1ccc2c(OCCCCN3CCCC3)cccc2c1	-27.1%
COc1cc(C(=O)OCC(=O)NCc2ccc(F)cc2)ccc1OCC(C)C	21.1%
Cc1ccc(NC(=O)c2c3c(nc4ccccc24)CCC3)cc1	2.86%
COc1ccc(NC(=O)C(=O)NCCN2CCN(C(=O)C(c3ccccc3)c3ccccc3)CC2)cc1	-20.8%
Cc1cc(C)c2c3c(oc2n1)C(=O)N(c1cccc(Cl)c1)CC(=O)N3	1.82%
COCCn1c(C)cc(C(=O)Cn2nc(C(=O)O)c3ccccc3c2=O)c1C	-3.4%
CC(Oc1ccccc1)C(=O)N1CCC2(CC1)Oc1ccc(Cl)cc1C(=O)C21CC(c2ccccc2)=NO1 (stereo not drawn)	7.46%
CC(C)CCNC(=O)C(c1ccncc1)N(Cc1cccs1)C(=O)Cn1nnc(-c2ccc(F)cc2)n1 (stereo not drawn)	-8.51%
O=C(NC1CC2CCC1C2)C1CCN(S(=O)(=O)c2ccc(-c3nn[nH]n3)cc2)CC1 (stereo not drawn)	14.4%

Compound	hERG current change (%, negative = inhibition) at 10uM
CCN(C(=O)Cn1c(=O)oc2ccccc21)c1cccc(C)c1	6.38%
CSc1ccccc1NC(=O)Cn1ccsc1=N	33.3%
CCN(CC)C1CCN(C(=O)c2cc(COc3ccccc3SC)on2)C1 (stereo not drawn)	-68.4%
O=C(CN(Cc1ccccc1Cl)C(=O)c1csnn1)NCc1ccc(F)cc1	-50.4%
COc1ccccc1-c1nnc(SCC(=O)Nc2nc(-c3ccccc3)cs2)n1C	-71.8%
COc1ccc(Cl)cc1NC(=O)CSc1nc(C)cc(C)n1	-32.6%
O=C(c1ccco1)N1CCN(C(=O)c2cc3c(=O)oc4ccccc4c3s2)CC1	-62.9%
N#Cc1ccccc1Oc1ccccc1C=O	-16.8%
COc1cccc(CNC(=O)CCC2CCCN(C(=O)c3ccoc3C)C2)c1 (stereo not drawn)	5.6%
O=C(COC(=O)CCNS(=O)(=O)c1cccs1)Nc1cc(C(F)(F)F)ccc1Cl	-26.1%
Cc1nc2cc(C(=O)O)ccc2n1C1CCCCC1	7.52%
Cc1ccc(CCNC(=O)C23CN(Cc4ccccc4)CC2C(c2ccc([N+](=O)[O-])cc2)=NO3)cc1 (stereo not drawn)	-24%
COc1ccc(-c2nnc(NC(=O)c3ccc(S(=O)(=O)N(C)CC4CCCO4)cc3)o2)c(OC)c1 (stereo not drawn)	10.3%
CCOC(CNC(=O)c1cccn2c(=O)c3c(C)c(C)sc3nc12)OCC	-12.5%
Cn1c(=O)n(C)c2cc([N+](=O)[O-])c(N3CCNCC3)cc21	5.58%
O=C(/C=C/c1ccccc1[N+](=O)[O-])N1CCN(C(=O)c2ccco2)CC1	-45.6%
Cc1ccc(S(=O)(=O)N(C)CC(=O)N2CCN(Cc3ccc4c(c3)OCO4)CC2)cc1	-66.6%
CCOC(=O)c1cnc2ccc(OCC)cc2c1NCCCN1CCOCC1.Cl	-75.6%
Cc1cccc(C(=O)Nc2ccc(C(=O)/C=C/c3cccs3)cc2)c1	7.48%
O=C(NC1CC2CCCC(C1)N2C(=O)Nc1ccccc1)c1ccncc1 (stereo not drawn)	0.052%
Cc1ccc(OCC(=O)Nc2ccc(C(=O)O)cc2NC(=O)COc2ccc(C)c(C)c2)cc1C	6.5%
CC1(C)CC(=O)C=C(NCCO)C1	-0.4%
COc1ccc(/C=N\NC(=O)c2cc(O)c(O)c(O)c2)cc1CN1CCN(c2ccc(F)cc2)CC1	14.6%

Compound	hERG current change (%, negative = inhibition) at 10uM
CCOc1ccccc1N(CC(=O)NC(C)(C)C)C(=O)CCC(=O)Nc1nccs1	-4.92%
COc1ccc(CC(=O)Nc2ccc(-c3noc(COc4ccccc4C)n3)cc2)cc1	2.1%
COCCCN1C(=O)c2ccc(C(=O)OCC(=O)N(C)c3ccccc3)cc2C1=O	2.63%
COc1ccc2c(c1)C=C(C(=O)NCc1ccc(Cl)cc1)CO2	-67%
CS(=O)(=O)NC1CCN(Cc2ccccc2)CC1	-2.95%
NC(=O)Cn1nnc(-c2ccc(CN3CCCCC3)cc2)n1	21.6%
COc1ccc(CCN(C)C(=O)c2cc(-c3ccc(C)cc3)nc3ccccc23)cc1OC	-26.7%
CC(C)COC(=O)c1ccc(NC(=O)C2C3CCC(C3)C2C(=O)O)cc1 (stereo not drawn)	7.41%
O=C(Cc1ccc(F)cc1)N1CCN(c2ccc(F)cc2)CC1	0.483%
CCSc1ccccc1C(=O)Nc1ccc([N+](=O)[O-])cc1OC	-51.9%
N#C/C(=N\Nc1ccc(Cl)cc1)C(=N)N1CCCCC1	-31.1%
CN1OC(COC(=O)c2ccc(Cl)cc2)CC1c1ccccc1 (stereo not drawn)	-4.56%
O=C(N/N=C1\CCCc2ccccc21)c1ccc([N+](=O)[O-])cc1Cl	-3.01%
Clc1ccc(N=C2SCC3CCCCN23)cc1 (stereo not drawn)	-18.3%
Cc1ccc(S(=O)(=O)N(C)CCCC(=O)Nc2cccc3ccccc23)cc1	-28.1%
O=c1c2ccccc2c(=O)n(-c2ccccc2)n1CCCCBr	-63.5%
Cc1csc2ncc(C(=O)NCCC(c3ccccc3)c3ccccc3)c(=O)n12	-0.968%
COc1cccc2cc(-c3csc(NC(=O)CCC(=O)NCCCN4CCC(C)CC4)n3)c(=O)oc12	-51.9%
CCOc1ccc(N(CC(=O)NC2CCCC2)C(=O)CCC(=O)Nc2ccccn2)cc1	-56.2%
CCCC(=O)Nc1ccc(C(=O)N/N=C/c2cccnc2)cc1	-8.24%
COc1ccc(-n2cc(CNCc3cnc4ccccn34)c(-c3cccc(F)c3)n2)cc1	-30.2%
